# Laboratory results taken from PubChem BioAssay (NCATS).
# Results filed as inconclusive are left out. Where a call stands in place of a potency, no number is given. Active and inactive are the calls of the source. Unless noted, calls come from the whole dose curve; as a rule, active = well fitted curve in the direction sought with a large enough effect; inconclusive = small, poorly fitted or top-dose-only effect, or another doubt; inactive = no such curve, though single readings can be large; an effect the other way counts as inactive or inconclusive.
# Tests used:
# [1] = target: Single-stranded DNA cytosine deaminase (Homo sapiens) (UniProt Q9GZX7); experiment: Validation qHTS assay for inhibitors of Activation Induced Cytidine Deaminase (AID): AID signal (AID 1347429); note: potency is the fitted concentration of half-maximal effect
# Method in brief: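 AID and UDG were combined and compounds added at final up to 114 uM, then DJC20/DJC23 FRET substrate was added for 4 hr at room temperature. NaOH was then added for 30 min before fluorescence was read at 540/590 nm.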
# [2] = target: Calcium and integrin-binding protein 1 (Homo sapiens) (UniProt Q99828); experiment: Validation qHTS for Identification of Calcium Integrin Binding protein 1 (CIB1) Competitor (AID 1508618)
# Method in brief: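 In this qHTS validation, the LOPAC set (up to 114 uM) was tested for blocking CIB1 binding to a fluorescein-tagged alphaIIb peptide, with FP detection at 480/540 nm.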
# [3] = Primary qHTS for small molecule stabilizers of the endoplasmic reticulum resident proteome: Secreted ER Calcium Modulated Protein (SERCaMP) assay (AID 1508630)
# Method in brief: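 GLuc-SERCaMP-expressing SH-SY5Y cells, pretreated 16 h with compound, are challenged with thapsigargin to empty ER calcium stores; after 4 h, coelenterazine is added directly to the medium and luminescence is imaged.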
# [4] = target: Papain (Carica papaya) (UniProt P00784); experiment: Primary qHTS assay for inhibitors of the protease papain (AID 1645873);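 note: papain turnover of Z-FR-AMC read as the AMC fluorescence gain over 10 min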; note: potency is the fitted concentration of half-maximal effect
# [5] = Primary qHTS for inhibitors of La Crosse Virus (LACV) - induced cell death in SH-SY5Y cells (AID 1508616);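 note: top concentration of the series differs between compounds; higher means more rescue of cells from virus-induced death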
# Method in brief: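 Luminescent ATP readout (ATPLite 1step, 5 min room temperature) measured rescue from LACV-induced death after 6 days of infection at 0.01 MOI; normalized to infected DMSO wells and uninfected DMSO wells.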
# [6] = Primary qHTS for inhibitors of nuclear receptor binding SET domain protein 2 (NSD2) in an isogenic RCH-ACV NSD2 p.E1099K mutant (9B) (AID 1645876); note: nearly all actives have a fitted effect of over 70% in size; note: potency is the fitted concentration of half-maximal effect
# [7] = Primary qHTS for inhibitors of nuclear receptor binding SET domain protein 2 (NSD2) in an RCH-ACV wild type WT cells (2C) (AID 1645877); note: nearly all actives have a fitted effect of over 70% in size; note: potency is the fitted concentration of half-maximal effect
# [8] = target: Rap guanine nucleotide exchange factor 3 (Homo sapiens) (UniProt O95398); experiment: Confirmatory qHTS for antagonist of cAMP-regulated guanine nucleotide exchange factor 3 (EPAC1) (AID 1645880); note: nearly all actives have a fitted effect of over 55% in size
# Method in brief: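 Nucleotide exchange uses 100 nM EPAC1, 250 nM RAP1B-BODIPY-GDP and 50 uM GDP, with compounds in a concentration-titration series. After 5 min at room temperature, fluorescence (480 nm ex/540 nm em) is read every 5 min for 30 min. Data are normalized to control ATA and DMSO.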
# [9] = target: Rap guanine nucleotide exchange factor 3 (Homo sapiens) (UniProt O95398); experiment: Confirmatory qHTS for agonist of cAMP-regulated guanine nucleotide exchange factor 3 (EPAC1) (AID 1645881);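 note: EPAC1 catalysed release of BODIPY-GDP from Rap1B seen as fluorescence loss; nearly all actives have a fitted effect of over 75% in size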
# [10] = target: Rap guanine nucleotide exchange factor 4 (Homo sapiens) (UniProt Q8WZA2); experiment: Confirmatory qHTS for agonist of cAMP-regulated guanine nucleotide exchange factor 4 (EPAC2) (AID 1645884);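 note: nucleotide exchange releases bodipy-GDP from Rap1 and this lowers its fluorescence; nearly all actives have a fitted effect of over 65% in size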
# [11] = Counterscreen qHTS for small molecule stabilizers of the endoplasmic reticulum resident proteome: GLuc-NoTag assay (AID 1508627);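 note: SH-SY5Y cells given compound then 100 nM thapsigargin to empty ER calcium; series mostly up to about 76 µM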
# Method in brief: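 SH-SY5Y cells stably expressing constitutively secreted GLuc (no SERCaMP tag) were pre-incubated 5 h, treated with compound for 19 h, then 100 nM thapsigargin for 4 h at 37C; medium GLuc read by coelenterazine luminescence.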
# [12] = target: N-terminal Xaa-Pro-Lys N-methyltransferase 1 (Homo sapiens) (UniProt Q9BV86); experiment: Confirmatory qHTS for Inhibitors of N-terminal methyltransferase 1 (NTMT1): MTaseGlo Assay (AID 1645874); settings: NTMT1 enzyme, MTase-Glo SAH luminescence; note: potency is the fitted concentration of half-maximal effect; nearly all actives have a fitted effect of over 65% in size
# Method in brief: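 Compounds are incubated with 125 nM NTMT1 and 100 uM SAM for 15 min before the SPKRIA peptide (1 uM) starts a 30 min room-temperature methylation. SAH is measured by coupled luciferase luminescence and curves fitted to a Hill equation.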
# [13] = Confirmatory qHTS for small molecule stabilizers of the endoplasmic reticulum resident proteome: Secreted ER Calcium Modulated Protein (SERCaMP) assay (AID 1508628); note: potency is the fitted concentration of half-maximal effect; nearly all actives have a fitted effect of over 40% in size
# Method in brief: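 We seeded SH-SY5Y-GLuc-SERCaMP cells, added compounds (three concentrations in the primary run, eleven up to 76.6 uM in confirmation), incubated 16 h, depleted ER calcium with thapsigargin, and read luciferase 4 h later.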
# [14] = target: Calcium and integrin-binding protein 1 (Homo sapiens) (UniProt Q99828); experiment: Primary qHTS for Identification of Calcium Integrin Binding Protein 1 (CIB1) Competitor (AID 1508620);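 note: GST tagged CIB1 binding a fluorescein labelled alphaIIb integrin peptide tracer; top concentration of the series differs between compounds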
# Method in brief: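 Fluorescence polarization competition: CIB1-GST (1 uM final) preincubated with compound 15 min at room temperature, then FITC-labeled alphaIIb peptide (100 nM final) added for another 15 min. Polarization read at Ex 480/Em 540.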
# [15] = A High-Content qHTS Against Drug Library for the Identification of Small Molecules that Inhibit DYT1 Early Onset Primary Dystonia-Associated Cell Pathology (AID 1645839; calls by dose curve; note: series mostly up to about 46 µM)
# Method in brief: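 Readout: %pathology, the punctate EGFP-TorsinA distribution from imaging, as the primary channel and cell count as the toxicity counterscreen. HEK293 Flp-In cells expressing delE TorsinA were induced with tetracycline and treated with compound for 48 h.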
# [16] = target: Cytochrome P450 2D6 (Homo sapiens) (UniProt P10635); experiment: Cytochrome P450 family 2 subfamily D member 6 (CYP2D6) small molecule antagonists: luciferase biochemical (cell-free) qHTS assay (AID 1645840; active = well fitted curve in the direction sought with a large enough effect in the repeat runs; an effect the other way counts as inactive or inconclusive; note: potency is the fitted concentration of half-maximal effect; nearly all actives have a fitted effect of over 55% in size)
# Method in brief: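 P450-Glo luminescent screen: recombinant CYP2D6 enzyme–proluciferin substrate mix preincubated with compound 10 min at room temperature, then NADPH regeneration added for 1 h at room temperature. Detection reagent added for 20 min; luciferin light read as relative luminescence units.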
# [17] = target: Cytochrome P450 2C9 (Homo sapiens) (UniProt P11712); experiment: Cytochrome P450 family 2 subfamily C member 9 (CYP2C9) small molecule antagonists: luciferase biochemical (cell-free) qHTS assay (AID 1645842; active = well fitted curve in the direction sought with a large enough effect in the repeat runs; an effect the other way counts as inactive or inconclusive; note: potency is the fitted concentration of half-maximal effect; nearly all actives have a fitted effect of over 55% in size)
# Method in brief: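 Luminescence, after 20 min with luciferin detection reagent, reflected CYP2C9 turnover during a 1 h NADPH-driven reaction at 37C. Enzyme-substrate mix contained 0.4% bovine serum albumin and was preincubated with compound 10 min at room temperature.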
# [18] = Cell Viability qHTS for small molecule stabilizers of the endoplasmic reticulum resident proteome (AID 1508629); settings: cell viability counter-screen, 100 nM thapsigargin for final 4 h;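 note: human SH-SY5Y neuroblastoma cells carrying the GLuc-SERCaMP reporter; compound exposure about 46 h in total before the viability read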
# Papain (Carica papaya), sequence (P00784 whole entry, looked up): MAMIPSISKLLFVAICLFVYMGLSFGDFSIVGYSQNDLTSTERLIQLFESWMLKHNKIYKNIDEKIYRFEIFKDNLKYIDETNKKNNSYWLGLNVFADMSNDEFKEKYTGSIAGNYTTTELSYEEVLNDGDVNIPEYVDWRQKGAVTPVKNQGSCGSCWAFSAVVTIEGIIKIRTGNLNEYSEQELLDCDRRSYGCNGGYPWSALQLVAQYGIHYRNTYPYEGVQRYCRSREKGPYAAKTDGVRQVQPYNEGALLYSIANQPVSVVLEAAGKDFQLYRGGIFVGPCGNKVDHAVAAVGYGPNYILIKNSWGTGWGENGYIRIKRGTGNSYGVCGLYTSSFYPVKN
# Calcium and integrin-binding protein 1 (Homo sapiens), sequence (Q99828 whole entry, looked up): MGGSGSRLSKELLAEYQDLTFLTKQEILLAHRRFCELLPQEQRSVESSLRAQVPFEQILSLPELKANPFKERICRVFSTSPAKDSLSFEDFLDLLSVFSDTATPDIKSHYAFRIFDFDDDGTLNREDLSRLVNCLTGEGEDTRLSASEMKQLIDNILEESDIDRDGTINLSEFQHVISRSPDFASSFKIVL
# Rap guanine nucleotide exchange factor 4 (Homo sapiens), sequence (Q8WZA2 whole entry, looked up): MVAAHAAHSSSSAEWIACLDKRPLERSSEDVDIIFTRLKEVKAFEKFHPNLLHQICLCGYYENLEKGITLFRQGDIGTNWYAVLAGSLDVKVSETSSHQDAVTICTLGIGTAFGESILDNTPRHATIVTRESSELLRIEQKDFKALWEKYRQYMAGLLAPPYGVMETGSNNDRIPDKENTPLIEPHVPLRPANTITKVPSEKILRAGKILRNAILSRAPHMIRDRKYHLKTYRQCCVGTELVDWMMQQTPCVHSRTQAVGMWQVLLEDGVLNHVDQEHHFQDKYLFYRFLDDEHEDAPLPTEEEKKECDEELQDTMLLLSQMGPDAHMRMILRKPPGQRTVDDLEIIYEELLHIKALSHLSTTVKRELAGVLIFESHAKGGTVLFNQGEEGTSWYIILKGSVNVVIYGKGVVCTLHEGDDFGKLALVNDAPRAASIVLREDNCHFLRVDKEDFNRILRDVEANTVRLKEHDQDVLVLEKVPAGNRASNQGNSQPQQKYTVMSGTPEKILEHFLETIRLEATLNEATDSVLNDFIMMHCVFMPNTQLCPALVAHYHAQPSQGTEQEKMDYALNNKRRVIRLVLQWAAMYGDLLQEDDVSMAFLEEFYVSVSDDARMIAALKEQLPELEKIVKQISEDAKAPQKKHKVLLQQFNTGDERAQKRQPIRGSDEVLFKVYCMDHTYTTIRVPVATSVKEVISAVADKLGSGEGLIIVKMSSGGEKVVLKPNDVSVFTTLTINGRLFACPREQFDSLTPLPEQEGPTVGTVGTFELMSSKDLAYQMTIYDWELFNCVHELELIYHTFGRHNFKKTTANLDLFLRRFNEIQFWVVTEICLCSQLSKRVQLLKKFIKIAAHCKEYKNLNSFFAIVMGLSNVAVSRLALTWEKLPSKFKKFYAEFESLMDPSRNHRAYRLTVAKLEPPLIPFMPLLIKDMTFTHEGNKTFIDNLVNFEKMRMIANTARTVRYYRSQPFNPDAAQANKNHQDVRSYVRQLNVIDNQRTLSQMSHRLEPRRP
# Rap guanine nucleotide exchange factor 3 (Homo sapiens), sequence (O95398 whole entry, looked up): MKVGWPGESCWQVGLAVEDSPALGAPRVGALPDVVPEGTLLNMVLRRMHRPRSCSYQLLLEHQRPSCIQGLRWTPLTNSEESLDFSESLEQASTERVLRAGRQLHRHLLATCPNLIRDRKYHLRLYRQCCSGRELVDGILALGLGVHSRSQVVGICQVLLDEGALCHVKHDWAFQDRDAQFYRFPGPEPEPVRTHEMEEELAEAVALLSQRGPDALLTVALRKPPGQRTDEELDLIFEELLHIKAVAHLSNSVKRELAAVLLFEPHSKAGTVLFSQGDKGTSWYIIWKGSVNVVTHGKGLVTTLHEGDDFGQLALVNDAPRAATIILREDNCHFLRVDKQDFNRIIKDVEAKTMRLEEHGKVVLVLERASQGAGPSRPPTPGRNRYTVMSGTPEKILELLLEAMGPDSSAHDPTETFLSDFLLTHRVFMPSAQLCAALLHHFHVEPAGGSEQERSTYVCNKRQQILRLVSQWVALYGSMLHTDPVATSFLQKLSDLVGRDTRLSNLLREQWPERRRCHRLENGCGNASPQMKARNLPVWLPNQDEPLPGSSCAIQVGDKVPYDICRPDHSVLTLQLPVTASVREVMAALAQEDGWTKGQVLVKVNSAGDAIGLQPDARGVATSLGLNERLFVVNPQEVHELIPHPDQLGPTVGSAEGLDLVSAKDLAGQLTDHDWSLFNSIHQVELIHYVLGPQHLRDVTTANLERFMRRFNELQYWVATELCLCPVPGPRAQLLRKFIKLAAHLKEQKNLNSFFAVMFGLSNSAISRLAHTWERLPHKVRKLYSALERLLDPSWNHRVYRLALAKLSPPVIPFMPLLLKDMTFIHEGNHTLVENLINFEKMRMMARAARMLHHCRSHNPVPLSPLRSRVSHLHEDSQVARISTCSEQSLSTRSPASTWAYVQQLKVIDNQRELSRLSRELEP
# Single-stranded DNA cytosine deaminase (Homo sapiens), sequence (Q9GZX7 whole entry, looked up): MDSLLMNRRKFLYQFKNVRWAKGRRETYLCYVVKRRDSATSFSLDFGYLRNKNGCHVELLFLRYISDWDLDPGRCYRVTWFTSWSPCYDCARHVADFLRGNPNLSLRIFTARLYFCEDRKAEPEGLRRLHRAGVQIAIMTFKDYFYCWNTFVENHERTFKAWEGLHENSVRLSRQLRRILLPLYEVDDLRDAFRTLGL
# N-terminal Xaa-Pro-Lys N-methyltransferase 1 (Homo sapiens), sequence (Q9BV86 whole entry, looked up): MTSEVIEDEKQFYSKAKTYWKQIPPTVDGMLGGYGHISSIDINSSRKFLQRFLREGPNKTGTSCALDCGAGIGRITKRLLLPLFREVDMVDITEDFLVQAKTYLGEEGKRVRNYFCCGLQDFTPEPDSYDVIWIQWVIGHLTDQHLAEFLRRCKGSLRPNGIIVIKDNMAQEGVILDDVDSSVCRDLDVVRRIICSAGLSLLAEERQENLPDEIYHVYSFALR
# Cytochrome P450 2D6 (Homo sapiens), sequence (P10635 whole entry, looked up): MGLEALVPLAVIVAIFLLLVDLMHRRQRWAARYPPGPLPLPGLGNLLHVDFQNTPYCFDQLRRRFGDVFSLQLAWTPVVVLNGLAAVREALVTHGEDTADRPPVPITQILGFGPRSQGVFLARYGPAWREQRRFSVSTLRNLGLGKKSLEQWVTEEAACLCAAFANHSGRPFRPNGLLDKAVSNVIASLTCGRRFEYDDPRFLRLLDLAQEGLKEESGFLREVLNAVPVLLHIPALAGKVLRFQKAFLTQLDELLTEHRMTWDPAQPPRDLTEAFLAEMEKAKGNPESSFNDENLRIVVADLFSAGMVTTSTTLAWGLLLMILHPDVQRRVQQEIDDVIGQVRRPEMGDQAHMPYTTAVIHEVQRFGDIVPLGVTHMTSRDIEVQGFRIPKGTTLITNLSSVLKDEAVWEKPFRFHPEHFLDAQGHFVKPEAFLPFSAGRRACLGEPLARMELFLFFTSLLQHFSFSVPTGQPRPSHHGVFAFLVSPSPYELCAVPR
# Cytochrome P450 2C9 (Homo sapiens), sequence (P11712 whole entry, looked up): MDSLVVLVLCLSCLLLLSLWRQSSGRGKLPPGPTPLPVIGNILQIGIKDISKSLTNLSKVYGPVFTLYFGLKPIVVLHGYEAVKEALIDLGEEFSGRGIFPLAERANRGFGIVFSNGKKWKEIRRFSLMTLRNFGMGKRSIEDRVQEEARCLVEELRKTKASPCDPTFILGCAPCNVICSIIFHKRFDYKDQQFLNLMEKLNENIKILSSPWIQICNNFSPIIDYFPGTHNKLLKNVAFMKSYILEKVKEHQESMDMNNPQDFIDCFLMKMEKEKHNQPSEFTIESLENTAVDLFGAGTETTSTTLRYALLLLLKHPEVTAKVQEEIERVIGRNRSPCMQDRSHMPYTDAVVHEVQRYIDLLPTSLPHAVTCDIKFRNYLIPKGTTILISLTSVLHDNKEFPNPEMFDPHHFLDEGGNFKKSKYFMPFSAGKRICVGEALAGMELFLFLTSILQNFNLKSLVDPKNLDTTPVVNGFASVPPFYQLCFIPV
smiles,measurement,setting,value
CC(=O)/C=C1\C(=O)N(C)c2ccccc21,Potency,[1],inactive
same,outcome,[2],inactive
same,Potency,[3],inactive
same,Potency,[4],inactive
O=S(=O)(c1cccc2c(I)cccc12)N1CCCNCC1,Potency,[1],inactive
same,outcome,[2],inactive
same,Potency,[4],inactive
CN(C)c1nc2c(Br)c(Br)c(Br)c(Br)c2[nH]1,Potency,[1],inactive
same,Potency,[5],inactive
same,Potency,[3],inactive
same,Potency,[6],14.6 µM (active)
same,Potency,[7],10.3 µM (active)
CC12C(=O)OC(=O)C1(C)C1CCC2O1 (stereo unspecified),Potency,[1],inactive
same,outcome,[2],inactive
same,Potency,[3],inactive
same,Potency,[4],inactive
CC(C)(C=O)Cc1cc(C(C)(C)C)c(O)c(C(C)(C)C)c1,Potency,[1],inactive
same,outcome,[2],inactive
same,Potency,[3],inactive
same,Potency,[4],inactive
S=C(S)OC1CC2CC1C1CCCC21 (stereo unspecified),Potency,[1],inactive
same,outcome,[2],inactive
same,Potency,[3],inactive
same,Potency,[4],inactive
COC(=O)c1c(C)[nH]c(C)c1C(=O)c1ccccc1Cc1ccccc1,Potency,[1],inactive
same,outcome,[2],inactive
same,Potency,[3],inactive
same,Potency,[4],inactive
same,Potency,[8],inactive
same,Potency,[9],inactive
C=CC(N)CCC(=O)O (stereo unspecified),Potency,[1],inactive
same,outcome,[2],inactive
same,Potency,[4],inactive
CN1C2CCC1CC(OC(=O)C(O)c1ccccc1)C2 (stereo unspecified),Potency,[1],inactive
same,Potency,[5],inactive
same,Potency,[4],inactive
COC1=C(OC)C(=O)c2ccccc2C1=O,Potency,[1],50.1 µM (active)
same,outcome,[2],inactive
same,Potency,[4],inactive
O=Nc1ccc2oc(=O)ccc2c1,Potency,[1],inactive
same,Potency,[5],inactive
same,Potency,[3],inactive
same,Potency,[4],inactive
Cn1ncc(S(=O)(=O)Cc2ccccc2)c(Br)c1=O,Potency,[1],inactive
same,outcome,[2],inactive
same,Potency,[3],inactive
same,Potency,[4],inactive
CCOC(=O)C1=C(C)NC(C)=C(C(=O)OCC)C1c1c(F)c(F)c(F)c(F)c1F,Potency,[1],inactive
same,Potency,[5],inactive
same,Potency,[3],inactive
same,Potency,[4],25.1 µM (active)
same,Potency,[9],inactive
same,Potency,[10],inactive
NC(=O)C1=CN(C2OC(COP(=O)(O)OP(=O)(O)OC[C@H]3O[C@@H](n4cnc5c(N)ncnc54)[C@H](OP(=O)(O)O)[C@@H]3O)C(O)C2O)C=CC1 (stereo partly specified),Potency,[1],inactive
same,Potency,[5],inactive
same,Potency,[4],inactive
NCCCCCCCCCCN,Potency,[1],inactive
same,outcome,[2],inactive
same,Potency,[3],inactive
same,Potency,[4],inactive
N=c1ccn2c(n1)O[C@H]1[C@H](O)[C@@H](CO)O[C@H]12,Potency,[1],inactive
same,outcome,[2],inactive
same,Potency,[3],inactive
Cc1cc(NC2CCCCC2)nc(-n2nc(C)cc2C)n1,Potency,[1],inactive
same,Potency,[5],inactive
same,Potency,[3],inactive
same,Potency,[4],inactive
OC[C@H]1O[C@@H](n2cnc3c(NC4CCCCC4)ncnc32)[C@H](O)[C@@H]1O,Potency,[1],inactive
same,outcome,[2],inactive
same,Potency,[3],inactive
same,Potency,[4],inactive
O=C(CCCCCN1CCN(c2ccccc2-c2ccccc2)CC1)NC1CCCc2ccccc21 (stereo unspecified),Potency,[1],inactive
same,Potency,[5],inactive
same,Potency,[4],inactive
NS(=O)(=O)C#Cc1ccccc1,Potency,[1],inactive
same,outcome,[2],inactive
same,Potency,[3],inactive
same,Potency,[4],inactive
O=C(/C=C/c1ccc(O)cc1)c1ccc(O)cc1O,Potency,[1],inactive
same,outcome,[2],inactive
same,Potency,[11],inactive
same,Potency,[3],inactive
same,Potency,[4],inactive
same,Potency,[6],8.33 µM (active)
same,Potency,[7],5.25 µM (active)
CN=c1nc(-c2ccccc2)n(-c2ccccc2)s1,Potency,[1],inactive
same,outcome,[2],inactive
same,Potency,[3],inactive
same,Potency,[12],0.851 µM (active)
Nc1ncnc2c1c(I)cn2[C@@H]1C[C@H](N)[C@@H](O)[C@H]1O,Potency,[1],inactive
same,Potency,[5],inactive
same,Potency,[12],3.65 µM (active)
same,Potency,[6],18.4 µM (active)
same,Potency,[7],23.1 µM (active)
Oc1cc2c(cc1O)CN(C(=S)NCCc1ccc(Cl)cc1)CCC2,Potency,[1],inactive
same,outcome,[2],inactive
same,Potency,[13],15.8 µM (active)
same,Potency,[4],inactive
same,Potency,[9],inactive
same,Potency,[10],inactive
CC(N)C(=O)OC(C)(C)Cc1ccc(Cl)cc1 (stereo unspecified),Potency,[1],inactive
same,outcome,[2],inactive
same,Potency,[14],inactive
same,Potency,[3],inactive
same,Potency,[15],inactive
same,Potency,[16],12.3 µM (active)
same,Potency,[17],12.3 µM (active)
same,Potency,[4],inactive
same,Potency,[6],inactive
Fc1ccc(C(OCCCc2cnc[nH]2)c2ccc(F)cc2)cc1,Potency,[1],inactive
same,outcome,[2],inactive
same,Potency,[11],inactive
same,max response,[18],-7.37% (inactive)
same,Potency,[3],inactive
C=CC(C)=C[C@@]1(C)SC(=O)C(C)=C1O,Potency,[1],inactive
same,Potency,[5],inactive
same,Potency,[4],inactive
CCNC(=O)[C@H]1O[C@@H](n2cnc3c(N)nc(NCCc4ccc(CCC(=O)O)cc4)nc32)[C@H](O)[C@@H]1O,Potency,[1],inactive
same,Potency,[14],inactive
same,Potency,[3],inactive
same,Potency,[6],inactive
same,Potency,[7],inactive
C#CCN1C(C)=C(C(=O)OC)C(c2cccc([N+](=O)[O-])c2)C(C(=O)OCC)=C1C (stereo unspecified),Potency,[1],inactive
same,Potency,[5],inactive
same,Potency,[3],inactive
same,Potency,[9],inactive
same,Potency,[10],inactive
O=c1[nH]c2cc([N+](=O)[O-])c([N+](=O)[O-])cc2[nH]c1=O,Potency,[1],inactive
same,Potency,[5],inactive
same,Potency,[3],inactive
same,Potency,[4],inactive
NC[C@H]1O[C@@H](n2cnc3c(N)ncnc32)[C@H](O)[C@@H]1O,Potency,[1],inactive
same,Potency,[5],inactive
same,Potency,[3],inactive
same,Potency,[4],inactive
O=C(O)c1cc(=O)c2c(Cl)cc(Cl)cc2[nH]1,Potency,[1],inactive
same,outcome,[2],inactive
same,Potency,[3],inactive
same,Potency,[4],inactive
NC(=O)C(=O)O,Potency,[1],inactive
same,outcome,[2],inactive
same,Potency,[3],inactive
same,Potency,[4],inactive
NCC1OC(O[C@H]2[C@H](O)[C@@H](OC3C(O)C(N)CC(N)C3OC3OC(CO)C(O)C(O)C3N)O[C@@H]2CO)C(N)C(O)C1O (stereo partly specified),Potency,[1],inactive
same,outcome,[2],inactive
same,Potency,[3],inactive
